Reference: PubChem BioAssay (Tox21)
Results filed as inconclusive are left out. A call without a number means that no potency is given here. Unmarked numbers belong to inactive results. Activity calls are given as the source filed them. Unless noted, the call rests on the fitted dose curve; in most records, active means well fitted curve in the direction sought with a large enough effect in the repeat runs; inconclusive means weak or mixed curves; inactive means no such curve, though single readings can be large; an effect the other way counts as inactive or inconclusive.

What was measured:
[1] = qHTS assay to identify aromatase inhibitors - cell viability counter screen (AID 743084);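 further: cells stimulated with testosterone during compound exposure; nearly all actives have a fitted effect of over 55% in size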; further: potency means the concentration at half of the fitted maximal effect
[2] = target: Aryl hydrocarbon receptor (Homo sapiens) (UniProt P35869); experiment: qHTS assay to identify small molecule that activate the aryl hydrocarbon receptor (AhR) signaling pathway (AID 743085);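 further: HG2L7.5c1 human HepG2 liver cells with stably integrated DRE-driven firefly reporter; series mostly up to about 70 µM; nearly all actives have a fitted effect of over 15% in size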
Procedure, shortened: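 Luminescence (ONE-Glo) from a dioxin-responsive-element luciferase reporter in HG2L7.5c1 HepG2 cells after 24 hr compound exposure at 37C; viability measured by CellTiter-Fluor fluorescence beforehand.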

[3] = qHTS assay to identify small molecule that activate the aryl hydrocarbon receptor (AhR) signaling pathway - cell viability counter screen (AID 743086); further: nearly all actives have a fitted effect of over 45% in size; further: potency means the concentration at half of the fitted maximal effect
Procedure, shortened: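 HepG2-AhR-luc (HG2L7.5c1) cells, 4000/well, treated 24 h at 37 C with compound; viability measured as CellTiter-Fluor fluorescence after 30 min in the same wells as the luciferase read.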

[4] = target: Peroxisome proliferator-activated receptor gamma (Homo sapiens) (UniProt P37231); experiment: qHTS assay to identify small molecule agonists of the peroxisome proliferator-activated receptor gamma (PPARg) signaling pathway (AID 743094; active means well fitted activation curve with a large enough effect in the signal ratio in the repeat runs, not every such curve was filed as active; the % refers to the signal ratio)
Procedure, shortened: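 Quantitative HTS agonist mode: stable HEK293H line with UAS-beta-lactamase reporter under PPARg control, 17 h compound exposure at 37C, fluorescence after 1 h FRET substrate loading at room temperature.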

[5] = target: Peroxisome proliferator-activated receptor gamma (Homo sapiens) (UniProt P37231); experiment: qHTS assay to identify small molecule antagonists of the peroxisome proliferator-activated receptor gamma (PPARg) signaling pathway (AID 743191; calls by dose curve; further: series mostly up to about 63 µM; nearly all actives have a fitted effect of over 30% in size)
Procedure, shortened: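 GeneBLAzer PPARg UAS-bla HEK293H cells, 5 h post-plating, exposed to compounds 17 h at 37C. LiveBLAzer B/G FRET substrate added for 1 h at room temperature; beta-lactamase reporter read by fluorescence intensity.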

[6] = qHTS assay to identify small molecule antagonists of the peroxisome proliferator-activated receptor gamma (PPARg) signaling pathway - cell viability counter screen (AID 743194); further: nearly all actives have a fitted effect of over 55% in size
Procedure, shortened: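 Cytotoxicity counter screen in PPARg-bla HEK293H cells, same wells as reporter assay. Compounds plus 50 nM rosiglitazone (final) for 17 h at 37 C, then viability read by CellTiter-Glo luminescence.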

[7] = qHTS assay for small molecule activators of the heat shock response signaling pathway - cell viability counter screen (AID 743209); further: nearly all actives have a fitted effect of over 50% in size
Procedure, shortened: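 First, HSE-bla HeLa cells were seeded at 1500 cells/well and kept overnight at 37 C. Next, compounds were pinned in and incubated 5 h. After the FRET substrate step, CellTiter-Glo was added and luminescence read 30 min later.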

[8] = qHTS assay for small molecule activators of the heat shock response signaling pathway (AID 743210; active means well fitted activation curve with a large enough effect in the signal ratio in the repeat runs, with a control signal flat, not every such curve was filed as active; the % refers to the signal ratio;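 further: HeLa cells with beta-lactamase reporter driven by heat shock elements; series mostly up to about 63 µM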)
Procedure, shortened: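 Quantitative high-throughput format using an engineered HeLa line in which heat shock response elements drive beta-lactamase; after 5 h with compound, cells received a B/G FRET substrate and fluorescence was read.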

[9] = target: Peroxisome proliferator-activated receptor delta (Homo sapiens) (UniProt Q03181); experiment: qHTS assay to identify small molecule agonists of the peroxisome proliferator-activated receptor delta (PPARd) signaling pathway (AID 743212; calls by dose curve)
Procedure, shortened: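 Quantitative high-throughput agonist screen in a HEK293H beta-lactamase reporter line under UAS control. Compounds in DMSO, at 37 C. Fluorescence read after 2 h with FRET substrate at room temperature.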

[10] = qHTS assay to identify small molecule antagonists of the peroxisome proliferator-activated receptor delta (PPARd) signaling pathway - cell viability counter screen (AID 743213); further: nearly all actives have a fitted effect of over 50% in size
Procedure, shortened: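 PPARd-bla HEK293H cells (3000/well) got compound plus 300 nM L165041 agonist for 17 h at 37 C. Viability in the same wells came from CellTiter-Glo luminescence after 30 min at room temperature.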

[11] = target: Bile acid receptor (Homo sapiens) (UniProt Q96RI1); experiment: qHTS assay to identify small molecule antagonists of the farnesoid-X-receptor (FXR) signaling pathway (AID 743217; active means well fitted inhibition curve with a large enough effect in the signal ratio in the repeat runs, not every such curve was filed as active; the % refers to the signal ratio)
Procedure, shortened: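 Antagonist mode against 50 uM (final) chenodeoxycholic acid stimulation in FXR-bla HEK 293T cells, 16 h at 37 °C. Inhibition detected as reduced beta-lactamase activity via LiveBLAzer B/G FRET fluorescence after 2 h at room temperature.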

[12] = qHTS assay to identify small molecule agonists of the farnesoid-X-receptor (FXR) signaling pathway - cell viability counter screen (AID 743218); further: nearly all actives have a fitted effect of over 45% in size
Procedure, shortened: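 Cytotoxicity counter-screen run in parallel, same wells: FXR-UAS-bla HEK 293T cells dosed 16 h at 37 C, viability read by CellTiter-Glo luminescence after 30 min at room temperature.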

[13] = target: Bile acid receptor (Homo sapiens) (UniProt Q96RI1); experiment: qHTS assay to identify small molecule agonists of the farnesoid-X-receptor (FXR) signaling pathway (AID 743220; active means well fitted activation curve with a large enough effect in the signal ratio in the repeat runs, not every such curve was filed as active; the % refers to the signal ratio)
Procedure, shortened: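 Beta-lactamase reporter under UAS control in GeneBLAzer FXR HEK 293T cells (5000/well) measured with LiveBLAzer FRET substrate after 2 h at room temperature. Compound exposure lasted 16 h at 37C.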

[14] = qHTS assay to identify small molecule antagonists of the farnesoid-X-receptor (FXR) signaling pathway - cell viability counter screen (AID 743221; active means well fitted cell-killing curve with a large enough effect in the repeat runs, not every such curve was filed as active; further: nearly all actives have a fitted effect of over 50% in size)
Procedure, shortened: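 Cytotoxicity counter screen run in the FXR-bla reporter wells: HEK 293T cells exposed to compound with 50 uM (final) chenodeoxycholic acid for 16 h, 37 C, then viability measured by CellTiter-Glo luminescence after 30 min, room temperature.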

[15] = target: Vitamin D3 receptor (Homo sapiens) (UniProt P11473); experiment: qHTS assay to identify small molecule agonists of the vitamin D receptor (VDR) signaling pathway (AID 743222; calls by dose curve)
Procedure, shortened: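 Quantitative HTS agonist-mode screen: compounds in DMSO were pin-transferred onto VDR-bla cells and incubated 16 h at 37C, 5% CO2. Reporter activity was detected with LiveBLAzer B/G FRET substrate after 2 h at room temperature.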

[16] = target: Vitamin D3 receptor (Homo sapiens) (UniProt P11473); experiment: qHTS assay to identify small molecule antagonists of the vitamin D receptor (VDR) signaling pathway (AID 743223; active means well fitted inhibition curve with a large enough effect in the signal ratio in the repeat runs, not every such curve was filed as active; the % refers to the signal ratio)
Procedure, shortened: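 Antagonist mode: compound added to VDR-bla cells alongside agonist 1alpha,25-dihydroxyvitamin D3 (3 nM final), incubation 16 h at 37C. Read-out is LiveBLAzer FRET fluorescence, 2 h at room temperature.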

[17] = qHTS assay for small molecule agonists of the antioxidant response element (ARE) signaling pathway - cell viability counter screen (AID 743203; calls by dose curve; further: nearly all actives have a fitted effect of over 55% in size)
Procedure, shortened: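 Seeded at 2,000 cells/well, ARE-bla HepG2 cells were incubated 5 hrs before compound addition. After 16 hrs of treatment at 37C with 5% CO2, CellTiter-Glo reagent was added and luminescence read 30 min later.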

[18] = qHTS assay to identify small molecule agonists of the peroxisome proliferator-activated receptor delta (PPARd) signaling pathway - cell viability counter screen (AID 743211); further: nearly all actives have a fitted effect of over 55% in size
Procedure, shortened: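 Viability was measured as CellTiter-Glo luminescence (30 min, room temperature) in the same wells as the beta-lactamase readout. GeneBLAzer PPARd UAS-bla HEK293H cells received compound after 5 h plating and were incubated 17 h at 37 C.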

[19] = target: Peroxisome proliferator-activated receptor delta (Homo sapiens) (UniProt Q03181); experiment: qHTS assay to identify small molecule antagonists of the peroxisome proliferator-activated receptor delta (PPARd) signaling pathway (AID 743215; active means well fitted inhibition curve with a large enough effect in the signal ratio in the repeat runs, not every such curve was filed as active; the % refers to the signal ratio;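 further: cells stimulated with agonist L165041 at 300 nM final during compound exposure; series mostly up to about 62 µM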)
Procedure, shortened: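 Inhibition of L165041-driven (300 nM final) PPARd signaling is scored in HEK293H UAS-bla cells. Exposure lasts 17 h at 37 C; beta-lactamase activity is then read by FRET substrate fluorescence after 2 h at room temperature.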

[20] = qHTS assay for small molecule agonists of the antioxidant response element (ARE) signaling pathway (AID 743202; active means well fitted activation curve with a large enough effect in the signal ratio in the repeat runs, not every such curve was filed as active; the % refers to the signal ratio)
Procedure, shortened: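 Agonist mode reporter screen: HepG2 cells with ARE-controlled beta-lactamase are incubated with test compounds for 16 h at 37 C, and beta-lactamase activity is measured as fluorescence of cleaved B/G FRET substrate.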

Chain of Peroxisome proliferator-activated receptor gamma (Homo sapiens) (P37231 whole entry, looked up): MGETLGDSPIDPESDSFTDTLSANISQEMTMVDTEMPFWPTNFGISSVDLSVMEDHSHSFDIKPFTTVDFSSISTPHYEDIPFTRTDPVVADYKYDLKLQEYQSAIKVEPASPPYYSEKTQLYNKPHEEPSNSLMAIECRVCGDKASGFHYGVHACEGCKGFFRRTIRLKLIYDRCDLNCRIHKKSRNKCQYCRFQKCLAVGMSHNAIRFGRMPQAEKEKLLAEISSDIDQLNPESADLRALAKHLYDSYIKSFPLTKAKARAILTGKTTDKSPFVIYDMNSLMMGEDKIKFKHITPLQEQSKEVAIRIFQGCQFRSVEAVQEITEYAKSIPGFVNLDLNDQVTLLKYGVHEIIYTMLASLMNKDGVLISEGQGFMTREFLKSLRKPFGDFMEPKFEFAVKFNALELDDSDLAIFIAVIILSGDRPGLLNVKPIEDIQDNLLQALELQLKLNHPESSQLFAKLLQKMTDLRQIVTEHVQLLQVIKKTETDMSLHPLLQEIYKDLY
Chain of Vitamin D3 receptor (Homo sapiens) (P11473 whole entry, looked up): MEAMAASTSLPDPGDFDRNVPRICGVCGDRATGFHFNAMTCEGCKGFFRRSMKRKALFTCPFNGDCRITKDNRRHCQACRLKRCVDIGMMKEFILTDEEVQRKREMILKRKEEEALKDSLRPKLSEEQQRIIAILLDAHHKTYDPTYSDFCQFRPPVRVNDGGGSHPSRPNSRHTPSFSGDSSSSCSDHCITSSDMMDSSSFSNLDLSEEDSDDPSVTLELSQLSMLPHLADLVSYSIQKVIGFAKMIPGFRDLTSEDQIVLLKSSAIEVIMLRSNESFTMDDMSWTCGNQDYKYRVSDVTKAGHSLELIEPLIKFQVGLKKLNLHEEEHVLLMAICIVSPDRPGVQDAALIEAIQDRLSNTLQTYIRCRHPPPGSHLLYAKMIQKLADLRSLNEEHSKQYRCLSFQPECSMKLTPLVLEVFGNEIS
Chain of Bile acid receptor (Homo sapiens) (Q96RI1 whole entry, looked up): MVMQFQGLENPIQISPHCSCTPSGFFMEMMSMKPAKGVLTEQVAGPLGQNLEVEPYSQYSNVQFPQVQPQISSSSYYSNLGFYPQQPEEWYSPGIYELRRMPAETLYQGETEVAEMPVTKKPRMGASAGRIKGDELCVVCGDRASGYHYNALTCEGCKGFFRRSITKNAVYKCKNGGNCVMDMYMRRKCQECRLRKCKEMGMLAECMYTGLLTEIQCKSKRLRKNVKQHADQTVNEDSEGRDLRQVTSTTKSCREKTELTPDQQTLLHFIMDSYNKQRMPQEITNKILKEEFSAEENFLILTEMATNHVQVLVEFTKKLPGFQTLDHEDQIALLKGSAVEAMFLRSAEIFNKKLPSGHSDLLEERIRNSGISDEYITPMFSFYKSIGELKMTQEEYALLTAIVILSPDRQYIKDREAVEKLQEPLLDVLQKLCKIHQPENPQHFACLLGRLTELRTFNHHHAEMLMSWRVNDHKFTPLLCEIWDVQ
Chain of Peroxisome proliferator-activated receptor delta (Homo sapiens) (Q03181 whole entry, looked up): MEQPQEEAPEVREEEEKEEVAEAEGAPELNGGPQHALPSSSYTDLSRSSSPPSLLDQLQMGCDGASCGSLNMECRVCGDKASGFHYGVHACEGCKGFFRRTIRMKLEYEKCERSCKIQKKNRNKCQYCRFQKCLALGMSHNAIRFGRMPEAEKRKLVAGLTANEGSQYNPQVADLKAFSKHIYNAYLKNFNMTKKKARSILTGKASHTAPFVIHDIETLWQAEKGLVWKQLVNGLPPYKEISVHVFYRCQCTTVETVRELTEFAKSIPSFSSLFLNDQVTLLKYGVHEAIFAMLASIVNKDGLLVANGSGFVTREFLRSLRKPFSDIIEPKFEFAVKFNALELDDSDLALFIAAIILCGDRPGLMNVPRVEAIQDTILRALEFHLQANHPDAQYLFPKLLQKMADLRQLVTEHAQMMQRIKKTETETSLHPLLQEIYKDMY
Chain of Aryl hydrocarbon receptor (Homo sapiens) (P35869 whole entry, looked up): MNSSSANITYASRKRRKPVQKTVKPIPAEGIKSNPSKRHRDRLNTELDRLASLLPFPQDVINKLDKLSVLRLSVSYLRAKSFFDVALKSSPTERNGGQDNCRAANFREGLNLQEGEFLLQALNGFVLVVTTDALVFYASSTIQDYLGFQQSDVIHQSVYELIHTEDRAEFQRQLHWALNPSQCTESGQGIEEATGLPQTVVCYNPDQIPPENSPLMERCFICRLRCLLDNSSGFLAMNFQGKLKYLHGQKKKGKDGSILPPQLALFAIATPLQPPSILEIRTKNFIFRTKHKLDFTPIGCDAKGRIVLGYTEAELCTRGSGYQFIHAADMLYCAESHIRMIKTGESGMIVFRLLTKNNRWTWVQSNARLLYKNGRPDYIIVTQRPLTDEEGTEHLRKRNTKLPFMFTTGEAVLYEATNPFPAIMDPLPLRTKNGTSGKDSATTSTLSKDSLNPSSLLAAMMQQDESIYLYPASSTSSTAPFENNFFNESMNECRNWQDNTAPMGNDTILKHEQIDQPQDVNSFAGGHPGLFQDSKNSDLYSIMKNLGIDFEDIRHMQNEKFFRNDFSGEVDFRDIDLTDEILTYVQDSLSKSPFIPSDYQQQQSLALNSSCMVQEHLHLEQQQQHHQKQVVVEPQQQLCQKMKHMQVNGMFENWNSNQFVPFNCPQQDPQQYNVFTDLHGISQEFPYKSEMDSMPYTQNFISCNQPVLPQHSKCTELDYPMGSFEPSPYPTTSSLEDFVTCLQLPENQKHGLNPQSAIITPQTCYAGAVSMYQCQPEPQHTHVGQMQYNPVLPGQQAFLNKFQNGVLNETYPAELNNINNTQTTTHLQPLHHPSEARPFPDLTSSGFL

CCCCNc1ccc(C(=O)OCCOCCOCCOCCOCCOCCOCCOCCOCCOC)cc1
Potency [1]: inactive | Potency [2]: inactive | Potency [3]: inactive | Potency [4]: inactive | Potency [5]: inactive | Potency [6]: inactive | Potency [7]: inactive | Potency [8]: inactive | Potency [9]: inactive | Potency [10]: inactive | Potency [11]: inactive | Potency [12]: inactive | Potency [13]: inactive | Potency [14]: inactive | Potency [15]: inactive | outcome [16]: inactive

CCOc1ccc(N=Nc2ccc(/C=C/c3ccc(N=Nc4ccc(OCC)cc4)cc3S(=O)(=O)O)c(S(=O)(=O)O)c2)cc1
Potency [1]: 26.9 µM (active) | Potency [2]: inactive | Potency [3]: 19 µM (active) | Potency [4]: inactive | Potency [5]: inactive | Potency [6]: inactive | Potency [17]: inactive | Potency [7]: inactive | Potency [8]: inactive | Potency [18]: inactive | Potency [9]: inactive | Potency [10]: inactive | Potency [19]: inactive | Potency [14]: inactive | Potency [15]: inactive | outcome [16]: inactive

CCCCCCCCCCO[C@@H]1O[C@H](CO)[C@@H](O)[C@H](O)[C@H]1O
Potency [1]: inactive | Potency [2]: inactive | Potency [3]: inactive | Potency [4]: inactive | Potency [5]: inactive | Potency [6]: inactive | Potency [17]: inactive | Potency [7]: inactive | Potency [8]: inactive | Potency [12]: inactive | Potency [14]: inactive | Potency [15]: inactive | outcome [16]: inactive

C=C1[C@H]2CC[C@@H]3[C@H]2C(C)(C)CCC[C@]13C
Potency [1]: inactive | Potency [2]: inactive | Potency [3]: inactive | Potency [4]: inactive | Potency [6]: inactive | Potency [20]: inactive | Potency [17]: inactive | Potency [7]: inactive | Potency [8]: inactive | Potency [18]: inactive | Potency [10]: inactive | Potency [19]: inactive | Potency [11]: inactive | Potency [12]: inactive | Potency [13]: inactive | Potency [14]: inactive

C=CCOc1ccccc1OCC(O)CNC(C)C (configuration not stated)
Potency [1]: inactive | Potency [2]: inactive | Potency [3]: inactive | Potency [4]: inactive | Potency [6]: inactive | Potency [20]: inactive | Potency [17]: inactive | Potency [7]: inactive | Potency [8]: inactive | Potency [18]: inactive | Potency [9]: inactive | Potency [10]: inactive | Potency [11]: inactive | Potency [12]: inactive | Potency [13]: inactive | Potency [14]: inactive | Potency [15]: inactive | outcome [16]: inactive

COCC(C)OC(C)=O (configuration not stated)
Potency [1]: inactive | Potency [2]: inactive | Potency [3]: inactive | Potency [4]: inactive | Potency [5]: inactive | Potency [6]: inactive | Potency [17]: inactive | Potency [7]: inactive | Potency [8]: inactive | Potency [18]: inactive | Potency [9]: inactive | Potency [10]: inactive | Potency [11]: inactive | Potency [13]: inactive | Potency [14]: inactive | Potency [15]: inactive | outcome [16]: inactive

CCC(Cl)CCC(Cl)C(Cl)CC(Cl)C(Cl)C(Cl)CCl (configuration not stated)
Potency [1]: inactive | Potency [2]: inactive | Potency [3]: inactive | Potency [4]: inactive | Potency [5]: inactive | Potency [6]: inactive | Potency [17]: inactive | Potency [7]: inactive | Potency [11]: inactive | Potency [12]: inactive | Potency [13]: inactive | Potency [14]: inactive | outcome [16]: inactive

NC(=O)C(c1ccccc1)(c1ccccc1)[C@@H]1CCN(CCc2ccc3c(c2)CCO3)C1
Potency [1]: inactive | Potency [2]: inactive | Potency [3]: inactive | Potency [4]: inactive | Potency [5]: inactive | Potency [6]: inactive | Potency [17]: inactive | Potency [7]: inactive | Potency [8]: inactive | Potency [11]: inactive | Potency [14]: inactive | Potency [15]: inactive | outcome [16]: inactive

CC(C)(C)OCC1CO1 (configuration not stated)
Potency [1]: inactive | Potency [2]: inactive | Potency [3]: inactive | Potency [4]: inactive | Potency [6]: inactive | Potency [20]: inactive | Potency [17]: inactive | Potency [7]: inactive | Potency [8]: inactive | Potency [18]: inactive | Potency [10]: inactive | Potency [19]: inactive | Potency [12]: inactive | Potency [14]: inactive | outcome [16]: inactive
